# Reference: PubChem BioAssay (EPA / NIEHS)
# Records with an inconclusive call do not appear. Calls of active or inactive are those of the source. How the source made its calls, unless noted: active means hit-call score of the fitted dose curve at least 0.9, where 1 is the maximum; inconclusive means response in the unintended direction; inactive means score below 0.9.
# Legend:
# [1] = target: Thyroid hormone receptor alpha (Rattus norvegicus) + Thyroid hormone receptor beta (Rattus norvegicus) (UniProt P18113+P63059); experiment: TOX21_TR_LUC_GH3_Antagonist_Followup: Tox21 GH3 Thyroid Hormone Receptor Antagonism Luciferase Follow-Up Assay (AID 2283942)
# How it was run: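 Confirmatory qHTS, antagonist mode: T3 (1.0 nM final) + test cpd, 15 conc, 92 uM–5nM final, GH3 rat pituitary line, 24 h, 37C. Luc reporter, RLU vs DMSO.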
# [2] = target: THRA (gene 7067) (UniProt P10827); experiment: TOX21_TRA_COA_Antagonist_Followup_ratio: Tox21 Thyroid Hormone Receptor alpha Antagonism through Coactivator Recruitment Follow-Up Assay, Ratio (AID 2283953)
# How it was run: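 520:495 nm emission ratio (excitation 340 nm) reports fluorescein-SRC-2 peptide recruitment to GST-TRα LBD by TR-FRET with Tb anti-GST antibody. Values were normalized to DMSO (0%) and T3 control wells (100%); loss of signal indicated antagonism.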
# [3] = target: THRB (gene 7068) (UniProt P10828); experiment: TOX21_TRB_BLA_Antagonist_Followup_ratio: Tox21 Thyroid Hormone Receptor beta Antagonism Beta-lactamase (BLA) Follow-Up Assay, Ratio (AID 2283958)
# How it was run: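 HEK293T cells with a GAL4-TRb LBD fusion and UAS-bla reporter, 3,000 cells/well in phenol red-free DMEM with 2% charcoal-stripped FBS. Exposed 18 h at 37C to 11 concentrations in triplicate; CCF4 460:530 nm ratio after 2 h, DMSO-referenced.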
# [4] = TOX21_TRB_BLA_Antagonist_Followup_viability: Viability Assessment in the Tox21 Thyroid Hormone Receptor beta Antagonism Beta-lactamase (BLA) Follow-Up Assay (AID 2283961)
# How it was run: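 TRβ-bla HEK293T (human TRβ LBD fused to GAL4 DBD), 3,000 cells/well, 2% charcoal-stripped FBS, phenol red-free medium; 18 h compound exposure, 37C; CellTiter-Glo 30 min RT; luminescence, loss-of-signal readout.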
# [5] = target: THRB (gene 7068) (UniProt P10828); experiment: TOX21_TRB_COA_Antagonist_Followup_ratio: Tox21 Thyroid Hormone Receptor beta Antagonism through Coactivator Recruitment Follow-Up Assay, Ratio (AID 2283967)
# How it was run: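 Test compound was incubated with 5.0 nM GST-TRβ LBD in 0.10% BSA. Then 200 nM fluorescein-SRC-2 peptide and 2 nM terbium anti-GST antibody were added. TR-FRET (520:495 nm) was measured and normalized to DMSO and T3 controls.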
# [6] = target: Retinoic acid receptor RXR-alpha (Homo sapiens) (UniProt P19793); experiment: TOX21_TR_RXR_BLA_Antagonist_Followup_ratio: Tox21 Thyroid Hormone Receptor beta Retinoid X Receptor alpha (RXRa) Antagonism Beta-lactamase (BLA) Follow-Up Assay, Ratio (AID 2283972)
# How it was run: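 HEK293T RXRa-bla, 2% charcoal-stripped FBS medium, 16 h compound exposure at 37C, qHTS 11 conc x3. CCF4 FRET ratio ch2/ch1 (460:530), DMSO = baseline, loss-of-signal fit.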
# [7] = TOX21_TR_RXR_BLA_Antagonist_Followup_viability: Viability Assessment in the Tox21 Thyroid Hormone Receptor beta Retinoid X Receptor alpha (RXRa) Antagonism Beta-lactamase (BLA) Follow-Up Assay (AID 2283979)
# How it was run: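 Follow-up compounds (11 concentrations, triplicate) were incubated 16 h at 37C/5% CO2 with HEK293T RXRa-bla cells seeded at 2,500/well in charcoal-stripped-serum medium. ATP content by CellTiter-Glo luminescence gave viability; curves fitted in both directions against DMSO.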
# [8] = target: THRA (gene 7067) (UniProt P10827); experiment: TOX21_TRA_COA_Agonist_Followup_ratio: Tox21 Thyroid Hormone Receptor alpha Agonism through Coactivator Recruitment Follow-Up Assay, Ratio (AID 2283948; active means hit-call score of the fitted dose curve at least 0.9, where 1 is the maximum; inactive means score below 0.9)
# How it was run: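 Follow-up specificity assay in which TRα ligand-binding domain, expressed as a GST fusion, recruits a fluorescein-labelled SRC-2 peptide. Energy transfer from a terbium anti-GST antibody gives the acceptor/donor ratio, fitted upward relative to DMSO.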
# [9] = target: THRB (gene 7068) (UniProt P10828); experiment: TOX21_TRB_BLA_Agonist_Followup_ratio: Tox21 Thyroid Hormone Receptor beta Agonism Beta-lactamase (BLA) Follow-Up Assay, Ratio (AID 2283954)
# How it was run: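 Human TRβ LBD–GAL4 DBD fusion in GeneBLAzer UAS-bla HEK293T cells; 11 concentrations in triplicate, 18 h at 37°C/5% CO2, T3 as agonist control. CCF4-AM substrate 2 h at room temperature; 460:530 nm ratio fitted for gain of signal versus DMSO.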
# [10] = target: THRB (gene 7068) (UniProt P10828); experiment: TOX21_TRB_COA_Agonist_Followup_ratio: Tox21 Thyroid Hormone Receptor beta Agonism through Coactivator Recruitment Follow-Up Assay, Ratio (AID 2283963; active means hit-call score of the fitted dose curve at least 0.9, where 1 is the maximum; inactive means score below 0.9)
# How it was run: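 Agonism is measured as coactivator recruitment in a purified-protein TR-FRET format, using GST-TRβ LBD at 5.0 nM, fluorescein-SRC-2 peptide at 200 nM and Tb-labeled anti-GST antibody at 2 nM. Values are 520:495 nm ratios relative to DMSO (0%) and T3 (100%).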
# [11] = target: Retinoic acid receptor RXR-alpha (Homo sapiens) (UniProt P19793); experiment: TOX21_TR_RXR_BLA_Agonist_Followup_ratio: Tox21 Thyroid Hormone Receptor beta Retinoid X Receptor alpha (RXRa) Agonism Beta-lactamase (BLA) Follow-Up Assay, Ratio (AID 2283968)
# How it was run: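 RXRa-UAS-bla HEK293T cells, 5 h attachment at 37C/5% CO2, then 11 concentrations in triplicate for 16 h; 9-cis retinoic acid positive control. FRET-B/GCCF4-AM substrate 2 h at room temperature; 460:530 nm ratio, fitted for gain versus DMSO.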
# [12] = TOX21_TR_RXR_BLA_Agonist_Followup_viability: Viability Assessment in the Tox21 Thyroid Hormone Receptor beta Retinoid X Receptor alpha (RXRa) Agonism Beta-lactamase (BLA) Follow-Up Assay (AID 2283970)
# How it was run: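 RXRa-UAS-bla HEK293T cells, 2,500/well in phenol red-free DMEM with 2% charcoal-stripped FBS, dosed for 16 h at 37C. Viability measured by CellTiter-Glo ATP luminescence; fitted bidirectionally against DMSO baseline, loss of signal indicating cytotoxicity.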
# [13] = TOX21_PR_LUC_Followup_Antagonist_viability: Viability Assessment in the Tox21 HEK293 Progesterone Receptor (PR) Antagonism Luciferase Follow-Up Assay (AID 2283940)
# How it was run: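 HEK293-PR-A-luc cells kept in charcoal-stripped FBS medium were plated 5 h before compound addition, then exposed 16 h at 37C; viability read as cellular ATP by luciferase luminescence, loss of signal indicating cytotoxicity.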
# [14] = TOX21_PR_LUC_Followup_Agonist_viability: Viability Assessment in the Tox21 HEK293 Progesterone Receptor (PR) Agonism Luciferase Follow-Up Assay (AID 2283941);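 further: loss of signal means cytotoxicity so actives lower viability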
# How it was run: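 HEK293-PR-A-luc cells, kept in 10% charcoal-stripped FBS medium, were treated with compounds for 16 h at 37C. Viability read as cellular ATP by luciferase-coupled luminescence; loss of signal indicates cytotoxicity.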
# [15] = CCTE_Harrill_HTTr_Viability_DMEM_6hr: (Pilot) CCTE's 6-hour Cell Viability Assessment for the High-Throughput Transcriptomics (HTTr) Platform, in MCF-7 cells cultured in DMEM + 10% fetal bovine serum, Harrill Lab (AID 2283973; active means hit-call score of the fitted dose curve at least 0.9, where 1 is the maximum; inactive means score below 0.9)
# How it was run: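 MCF-7 cells in DMEM + 10% FBS, eight-point dilution series, 6 h exposure. Membrane integrity by propidium iodide exclusion with high-content imaging; bidirectional fit versus DMSO.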
# [16] = CCTE_Harrill_HTTr_Viability_DMEM_12hr: (Pilot) CCTE's 12-hour Cell Viability Assessment for the High-Throughput Transcriptomics (HTTr) Platform, in MCF-7 cells cultured in DMEM + 10% fetal bovine serum, Harrill Lab (AID 2283974; active means hit-call score of the fitted dose curve at least 0.9, where 1 is the maximum; inactive means score below 0.9)
# How it was run: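 MCF-7 cells in DMEM + 10% FBS exposed 12 h to an eight-point dilution series; membrane integrity scored by propidium iodide exclusion with high-content imaging, bidirectional fitting versus DMSO.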
# [17] = CCTE_Harrill_HTTr_Viability_DMEM_24hr: (Pilot) CCTE's 24-hour Cell Viability Assessment for the High-Throughput Transcriptomics (HTTr) Platform, in MCF-7 cells cultured in DMEM + 10% fetal bovine serum, Harrill Lab (AID 2283975; active means hit-call score of the fitted dose curve at least 0.9, where 1 is the maximum; inactive means score below 0.9)
# How it was run: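 MCF-7 cells in DMEM with 10% FBS exposed for 24 hours to an eight-point dilution series. Membrane integrity by propidium iodide exclusion with high content imaging; bidirectional fit against DMSO.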
# [18] = CCTE_Harrill_HTTr_Viability_PRF_DMEM_6hr: (Pilot) CCTE's 6-hour Cell Viability Assessment for the High-Throughput Transcriptomics (HTTr) Platform, in MCF-7 cells cultured phenol red-free DMEM + 10% charcoal-stripped fetal bovine serum, Harrill Lab (AID 2283976; active means hit-call score of the fitted dose curve at least 0.9, where 1 is the maximum; inactive means score below 0.9)
# How it was run: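 MCF-7 cells in phenol red-free DMEM with 10% charcoal-stripped FBS exposed 6 hours to an eight-point dilution series. Propidium iodide exclusion imaged; curves fitted bidirectionally against DMSO.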
# [19] = CCTE_Harrill_HTTr_Viability_PRF_DMEM_12hr: (Pilot) CCTE's 12-hour Cell Viability Assessment for the High-Throughput Transcriptomics (HTTr) Platform, in MCF-7 cells cultured in phenol red-free DMEM + 10% charcoal-stripped fetal bovine serum, Harrill Lab (AID 2283977; active means hit-call score of the fitted dose curve at least 0.9, where 1 is the maximum; inactive means score below 0.9)
# How it was run: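 MCF-7 cells in phenol red-free DMEM with 10% charcoal-stripped FBS exposed 12 hours to an eight-point dilution series. Viability assessed by high-content imaging of propidium iodide exclusion; bidirectional fit versus DMSO.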
# [20] = CCTE_Harrill_HTTr_Viability_PRF_DMEM_24hr: (Pilot) CCTE's 24-hour Cell Viability Assessment for the High-Throughput Transcriptomics (HTTr) Platform, in MCF-7 cells cultured in phenol red-free DMEM + 10% charcoal-stripped fetal bovine serum, Harrill Lab (AID 2283980; active means hit-call score of the fitted dose curve at least 0.9, where 1 is the maximum; inactive means score below 0.9)
# How it was run: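 MCF-7 cells in phenol red-free DMEM with 10% charcoal-stripped FBS, eight-point dilution series, 24 h exposure. Membrane integrity by propidium iodide exclusion with high content imaging; bidirectional fit vs DMSO.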
# Chain of THRB (gene 7068) (P10828 whole entry, looked up, the tested form may be a part): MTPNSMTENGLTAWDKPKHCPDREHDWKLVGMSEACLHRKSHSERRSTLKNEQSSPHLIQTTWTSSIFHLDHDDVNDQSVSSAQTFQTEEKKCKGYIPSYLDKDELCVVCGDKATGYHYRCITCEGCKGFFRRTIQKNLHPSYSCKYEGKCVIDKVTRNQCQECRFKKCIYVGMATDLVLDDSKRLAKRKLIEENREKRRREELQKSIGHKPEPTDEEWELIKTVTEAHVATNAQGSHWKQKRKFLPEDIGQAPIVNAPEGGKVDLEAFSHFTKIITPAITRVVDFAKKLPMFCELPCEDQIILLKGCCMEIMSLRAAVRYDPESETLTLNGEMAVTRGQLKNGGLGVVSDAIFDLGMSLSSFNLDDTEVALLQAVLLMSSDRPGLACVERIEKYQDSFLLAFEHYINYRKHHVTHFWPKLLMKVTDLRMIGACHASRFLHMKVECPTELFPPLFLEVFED
# Chain of THRA (gene 7067) (P10827 whole entry, looked up, the tested form may be a part): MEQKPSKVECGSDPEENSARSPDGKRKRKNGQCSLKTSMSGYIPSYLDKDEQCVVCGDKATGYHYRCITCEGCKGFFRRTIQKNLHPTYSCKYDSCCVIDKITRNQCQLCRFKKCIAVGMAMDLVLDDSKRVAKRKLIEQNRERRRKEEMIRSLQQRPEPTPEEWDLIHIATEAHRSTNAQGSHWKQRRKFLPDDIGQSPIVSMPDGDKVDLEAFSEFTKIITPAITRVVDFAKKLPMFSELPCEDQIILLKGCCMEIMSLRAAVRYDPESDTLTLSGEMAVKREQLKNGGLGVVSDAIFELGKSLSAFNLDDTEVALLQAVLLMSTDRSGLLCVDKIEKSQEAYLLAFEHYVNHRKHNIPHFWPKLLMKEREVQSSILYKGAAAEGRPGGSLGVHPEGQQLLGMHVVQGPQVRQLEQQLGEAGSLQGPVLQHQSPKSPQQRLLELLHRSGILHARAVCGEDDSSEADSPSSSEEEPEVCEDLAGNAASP
# Chain of Retinoic acid receptor RXR-alpha (Homo sapiens) (P19793 whole entry, looked up): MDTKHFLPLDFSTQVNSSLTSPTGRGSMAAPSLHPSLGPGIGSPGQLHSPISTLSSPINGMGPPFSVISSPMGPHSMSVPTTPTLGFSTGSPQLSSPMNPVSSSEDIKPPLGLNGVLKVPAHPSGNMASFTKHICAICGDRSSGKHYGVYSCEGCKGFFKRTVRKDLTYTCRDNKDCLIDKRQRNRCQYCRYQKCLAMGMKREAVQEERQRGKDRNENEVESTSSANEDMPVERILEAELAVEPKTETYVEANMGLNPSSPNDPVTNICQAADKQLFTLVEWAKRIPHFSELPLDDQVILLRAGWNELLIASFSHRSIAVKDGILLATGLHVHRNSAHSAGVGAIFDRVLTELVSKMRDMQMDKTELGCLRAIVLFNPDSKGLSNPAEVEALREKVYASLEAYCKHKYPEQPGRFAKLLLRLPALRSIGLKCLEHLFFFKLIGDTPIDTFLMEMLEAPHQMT
smiles,measurement,setting,value
Cc1nccn1-c1ccc(Sc2cccc(C3(C(N)=O)CCOCC3)c2)cc1,AC50,[1],32.9 µM (active)
same,outcome,[2],inactive
same,AC50,[3],21.5 µM (active)
same,outcome,[4],inactive
same,outcome,[5],inactive
same,outcome,[6],inactive
same,outcome,[7],inactive
O=c1[nH]cnc2c1ncn2[C@H]1CC[C@@H](CO)O1,outcome,[8],inactive
same,AC50,[9],9.78 µM (active)
same,outcome,[10],inactive
same,outcome,[11],inactive
same,outcome,[12],inactive
NC(=O)N(O)[C@@H]1COc2cc(OCc3ccccc3)ccc21,outcome,[13],inactive
same,outcome,[14],inactive
COc1cc2c(c(OC)c1OC)-c1ccc(OC)c(=O)cc1[C@@H](NC(C)=O)CC2,outcome,[1],inactive
same,AC50,[3],0.0894 µM (active)
same,outcome,[4],inactive
same,outcome,[5],inactive
same,outcome,[6],inactive
Nc1ccn([C@@H]2O[C@H](CO)[C@@H](O)[C@@H]2O)c(=O)n1,outcome,[1],inactive
same,outcome,[4],inactive
same,outcome,[5],inactive
Cn1c(=O)c2[nH]cnc2n(C)c1=O,outcome,[8],inactive
same,outcome,[9],inactive
same,outcome,[10],inactive
same,outcome,[11],inactive
same,outcome,[12],inactive
CC(C)C(=O)Nc1ccc([N+](=O)[O-])c(C(F)(F)F)c1,outcome,[13],inactive
same,outcome,[14],inactive
same,outcome,[15],inactive
same,outcome,[16],inactive
same,outcome,[17],inactive
same,outcome,[18],inactive
same,outcome,[19],inactive
same,outcome,[20],inactive
